# Test results as given in the supplement of paper PMC10646978.
# ± gives the standard deviation.
# What was measured:
# Details in all cases: modulator concentration 10 µM
# [1] = tested on: RAW-Dual (murine macrophage reporter line); experiment: NF-kB reporter (SEAP) activity fold change vs agonist alone; higher = enhanced NF-kB activity
# Method in brief: (§1)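 RAW-Dual murine macrophage reporter cells were seeded at 50 000 per well in 384-well plates and pre-incubated 1 hour at 37 °C with compound pin-transferred to 10 μM final. After 1 hour, a PRR agonist was added and cells incubated overnight. Supernatant NF-κB (SEAP, QUANTI-Blue, 620 nm absorbance) and IRF (Lucia luciferase, QUANTI-Luc, luminescence) signals were divided by the mean agonist-only control on the same plate to give fold change. Two replicate plates were averaged, with errors by propagation.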
# [2] = tested on: RAW-Dual (murine macrophage reporter line); experiment: IRF reporter (Lucia luciferase) activity fold change vs agonist alone; higher = enhanced IRF activity
# Method in brief: as §1
# [3] = tested on: RAW-Dual (murine macrophage reporter line); experiment: viability score (confluency relative to resting cells, overnight) (fraction); higher = more viable, active = viable (0.7 or more)
# Method in brief: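 RAW-Dual macrophages in 384-well plates were treated overnight with compound at 10 μM final. IncuCyte imaging recorded confluency, and IncuCyte software built two confluency masks across every imaged well. The viability score expresses confluency relative to resting cells and was judged against a cutoff, which a compound met only if both masks exceeded 70% of resting cells.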
# [4] = agonist: CpG ODN 1826 0.5 ug/mL
SMILES,"NF-kB reporter [1, 4]",NF-kB reporter ([1]; agonist: LPS 0.1 ug/mL),NF-kB reporter ([1]; agonist: MPLA […]),IRF reporter ([2]; agonist: 3'3'-cGAMP 10 ug/mL),IRF reporter ([2]; agonist: LPS 0.1 ug/mL),IRF reporter ([2]; agonist: MPLA […]),viability score [3]
CCc1ccc2oc(-c3ccc(NC(=O)c4ccc(C)c([N+](=O)[O-])c4)cc3)nc2c1,1.02 ± 0.08,1.04 ± 0.059,0.931 ± 0.089,1 ± 0.025,1.6 ± 0.22,1.33 ± 0.16,1.01 (active)
CCCc1nc(-c2ccccc2)c(-c2ccc(OC)c(OC)c2)c(=O)[nH]1,0.803 ± 0.067,0.844 ± 0.1,1.06 ± 0.1,0.933 ± 0.057,1.46 ± 0.084,1.78 ± 0.16,1.01 (active)
O=C(O)c1ccc2c(c1)nc(Nc1cccc(Cl)c1)c1ccncc12,1.24 ± 0.19,1.35 ± 0.35,1.4 ± 0.34,0.993 ± 0.033,1.39 ± 0.32,0.832 ± 0.083,0.986 (active)
COc1ccc(CCNC2CC(=O)N(C)C2=O)cc1OC (stereo not given),1.08 ± 0.061,1.03 ± 0.11,0.994 ± 0.046,0.944 ± 0.07,0.998 ± 0.091,0.895 ± 0.15,0.997 (active)
CC1=NN(C(=O)OC(C)(C)C)C(O)(c2ccncc2)C1 (stereo not given),1.03 ± 0.084,1.01 ± 0.1,0.886 ± 0.084,0.979 ± 0.081,1.14 ± 0.14,1.22 ± 0.2,1.03 (active)
CC1(C)CCC2(C(=O)O)CCC3(C)C(=CCC4C5(C)CCC(O)C(C)(C)C5CCC43C)C2C1 (stereo not given),1.18 ± 0.28,1.12 ± 0.088,0.942 ± 0.095,0.878 ± 0.03,1.3 ± 0.18,1.24 ± 0.18,0.999 (active)
CS(=O)(=O)C1CCN(C(=O)C2(c3ccccc3)CCOCC2)C1 (stereo not given),0.986 ± 0.11,1.04 ± 0.083,0.927 ± 0.047,0.977 ± 0.068,1 ± 0.087,1.03 ± 0.33,1.02 (active)
CCOc1cc2ncc(C#N)c(Nc3ccc(OCc4ccccn4)c(Cl)c3)c2cc1NC(=O)/C=C/CN(C)C,0.161 ± 0.007,0.781 ± 0.075,0.907 ± 0.092,0.694 ± 0.032,1.46 ± 0.26,1.56 ± 0.57,0.977 (active)
NC(=O)c1cccc2cn(-c3ccc([C@@H]4CCCNC4)cc3)nc12,0.187 ± 0.014,0.573 ± 0.051,0.85 ± 0.072,0.508 ± 0.051,0.559 ± 0.07,0.977 ± 0.088,0.887 (active)
COCCNCCOc1cc(C)c(Cl)c(C)c1,0.908 ± 0.078,0.952 ± 0.045,0.932 ± 0.085,0.947 ± 0.049,1.52 ± 0.098,1.67 ± 0.17,0.974 (active)
CNC(=NC#N)NCCSCc1nc[nH]c1C,0.952 ± 0.073,0.94 ± 0.11,1.03 ± 0.16,1.01 ± 0.032,1.21 ± 0.14,1.36 ± 0.16,1.03 (active)
CC(=O)SCC(Cc1ccccc1)C(=O)NCC(=O)OCc1ccccc1 (stereo not given),1.01 ± 0.075,0.997 ± 0.07,0.99 ± 0.045,0.967 ± 0.08,0.76 ± 0.027,0.785 ± 0.087,1 (active)
O=C(O)C=Cc1ccc(S(=O)(=O)NCc2cccnc2)cc1,0.751 ± 0.077,0.82 ± 0.049,1.02 ± 0.091,1.02 ± 0.062,1.46 ± 0.098,1.72 ± 0.19,1.01 (active)
O=C1C(N2CCC(O)C2)CCN1CC(F)(F)F (stereo not given),0.992 ± 0.12,1.04 ± 0.1,0.876 ± 0.086,1.03 ± 0.053,1.22 ± 0.079,1.24 ± 0.15,1.01 (active)
Clc1cccc(C=Cc2nn3c(Cc4ccccc4)nnc3s2)c1,0.885 ± 0.04,0.927 ± 0.092,1.12 ± 0.06,0.86 ± 0.039,1.35 ± 0.24,1.44 ± 0.43,0.987 (active)
NC1CONC1=O (stereo not given),1.25 ± 0.3,1.09 ± 0.11,1 ± 0.082,0.937 ± 0.033,1.2 ± 0.17,1.11 ± 0.12,0.991 (active)
CCOC(=O)C(CCc1ccccc1)NC(C)C(=O)N1C(C(=O)O)CC2CCCC21 (stereo not given),1.01 ± 0.28,0.998 ± 0.068,1.07 ± 0.072,0.878 ± 0.055,1.28 ± 0.21,1.34 ± 0.23,0.989 (active)
CCOC(=O)C1=C(C)NC(C)=C(C(=O)OC)C1c1ccco1 (stereo not given),1.03 ± 0.17,0.955 ± 0.1,1.03 ± 0.086,0.95 ± 0.037,1.14 ± 0.18,1.2 ± 0.25,1.01 (active)
CC1(C)Cc2ccccc2C(C[N+](=O)[O-])=N1,0.899 ± 0.07,0.901 ± 0.1,1.65 ± 0.61,0.963 ± 0.056,1.26 ± 0.08,1.38 ± 0.13,0.997 (active)
Cc1ccc(NC(Nc2ccc(C)cc2)=C(C(Cl)=C(Cl)Cl)[N+](=O)[O-])cc1,1.01 ± 0.17,0.881 ± 0.07,1.18 ± 0.36,0.264 ± 0.01,1.29 ± 0.14,1.33 ± 0.16,0.998 (active)
COc1ccc2c(c1)c(=O)oc1cc(OCc3cccc(C(F)(F)F)c3)ccc12,1.03 ± 0.076,1.01 ± 0.1,1.04 ± 0.027,0.998 ± 0.047,0.97 ± 0.046,1.11 ± 0.11,0.995 (active)
Cc1ccc(Nc2nc(N3CCOCC3)nc(N3CCN(c4ccccc4)CC3)n2)cc1,0.454 ± 0.029,1.05 ± 0.084,1.98 ± 0.059,0.711 ± 0.027,1.4 ± 0.067,1.9 ± 0.18,0.996 (active)
COc1cc(C=NNC(=O)c2ccc(OC)c(OC)c2)ccc1O,0.788 ± 0.32,0.838 ± 0.098,0.831 ± 0.066,0.83 ± 0.022,0.938 ± 0.15,1.15 ± 0.15,0.996 (active)
COC(=O)C1=C(C)NC(C)=C(C(=O)O[C@@H]2CCCN(Cc3ccccc3)C2)[C@@H]1c1cccc([N+](=O)[O-])c1.Cl,0.323 ± 0.024,0.587 ± 0.034,1.31 ± 0.036,0.31 ± 0.018,1.05 ± 0.12,1.25 ± 0.18,0.997 (active)
CO[C@@]12[C@H](COC(N)=O)C3=C(C(=O)C(C)=C(N)C3=O)N1C[C@@H]1N[C@@H]12,2.4 ± 0.14,1.47 ± 0.1,2.16 ± 0.18,1.21 ± 0.069,1.42 ± 0.099,1.24 ± 0.24,0.644 (inactive)
